Source: PubChem BioAssay (NMMLSC)
Bim-Bfl-1: disrupts Bim binding to human Bfl-1 | Q16548 | Bead-based flow cytometry, Bim-Bfl-1 binding inhibition | inhibition, % at 10 µM | actives 0.12% (n = 190,000)
Target sequence (Q16548 whole entry, looked up): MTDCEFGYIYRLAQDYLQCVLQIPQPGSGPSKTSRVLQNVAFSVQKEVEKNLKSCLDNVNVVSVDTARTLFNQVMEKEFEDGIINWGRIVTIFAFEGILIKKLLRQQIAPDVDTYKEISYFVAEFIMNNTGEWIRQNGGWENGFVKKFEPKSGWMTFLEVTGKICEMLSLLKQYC
Bim-Bcl-W: disrupts Bim peptide binding to human Bcl-W; Q92843; bead-based flow cytometry; inhibition, % at 10 µM; actives 0.02% (n = 190,000);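 also: higher means less fluorescent Bim peptide bound to Bcl-W beads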
Bim-Bcl-XL: human Bim-Bcl-XL interaction inhibition | Q07817 | Bim peptide-Bcl-XL binding, bead flow cytometry, fluorescence | inhibition, % at 10 µM | actives 0.04% (n = 190,000)
Bim-Bcl-B: disrupts Bim peptide binding to human Bcl-B; AID 951; inhibition, % at 10 µM; actives 0.073% (n = 190,000); Q9HD36; bead-based flow cytometry
Target sequence (Q9HD36 whole entry, looked up): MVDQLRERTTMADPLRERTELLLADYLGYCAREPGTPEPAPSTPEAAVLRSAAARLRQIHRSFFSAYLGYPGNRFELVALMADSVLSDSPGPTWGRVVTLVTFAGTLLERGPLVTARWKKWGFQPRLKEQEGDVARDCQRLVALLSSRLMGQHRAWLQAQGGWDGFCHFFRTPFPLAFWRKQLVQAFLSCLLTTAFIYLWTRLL
Bcl-2 Bim block: disrupts Bim peptide binding to human Bcl-2. actives 0.06% (n = 190,000). Bead-based flow cytometry, Bim peptide-Bcl-2 binding. inhibition, % at 10 µM. AID 950; in the data active = inhibition above about 40%
Hits are given with their value; - = inactive; . = not tested or not shown. Hits are enriched below; roughly 0.2% of the tested compounds scored in any of these assays. Rule as the data show it, unless noted: active = inhibition above about 40%.

SMILES	Bim-Bfl-1	Bim-Bcl-W	Bim-Bcl-XL	Bim-Bcl-B	Bcl-2 Bim block
Cc1ccc(CNC(=O)CCNS(=O)(=O)c2cccs2)cc1	-	-	-	-	-
O=C(c1ccccc1)c1ccc2nc(-c3ccco3)c(-c3ccco3)nc2c1	47	-	-	-	-
COC(=O)c1cc(OC)c(OC)cc1NC(=O)Nc1cccc(C(C)=O)c1	62	-	-	77	85
O=C(CNC(=O)c1ccco1)NCC(=O)OCc1ccccc1Br	.	-	-	.	89
COc1ccc(OC)c(N=c2ssnc2Cl)c1	41	-	-	-	-
O=C(Cc1ccccc1)N/N=C/c1cccn1-c1ccc([N+](=O)[O-])cc1	-	-	-	50	-
CCOc1cc(CNc2ccc(N3CCCC3)cc2)cc(Cl)c1OC	-	-	-	-	-
COc1ccc2oc(-c3ccccc3)c(C(=O)N3CCOCC3)c2c1	60	-	-	81	80
CC1CCN(C2(O)C(=O)Nc3ccc(Br)cc32)CC1 (stereo not given)	-	-	63	57	47
C/C(=N\NC(=O)COc1ccc(C(C)(C)C)cc1)c1ccc2c(c1)OCCO2	-	48	-	88	85
Cn1c(C(=O)N2CCN(Cc3ccc4c(c3)OCO4)CC2)cc2c(=O)n(C)c3ccccc3c21	-	-	-	-	-
Cc1ccc(C(C(=O)NC(C)(C)C)N(C(=O)c2csnn2)c2ccccc2F)o1 (stereo not given)	-	-	-	-	-
CCOc1ccc(CNc2ccc(N3CCCC3)cc2)cc1	42	-	-	-	-
CCc1ccc(OCC(=O)N/N=C(\C)c2ccc3c(c2)OCCO3)cc1	-	-	-	-	-
COc1ccccc1C(O)(C(=O)NNc1ccccc1C)c1ccccc1OC	-	-	-	-	-
COc1ccc(C(=O)Nc2ccc(C(=O)OCC(=O)c3cccc4ccccc34)cc2)cc1	-	-	-	83	.
O=c1nc2c(O)cccn2c2c1c(=O)[nH]c1ccccc12	-	-	47	-	-
CC(C)(C)NC(=O)CCN(/N=C/c1ccc([N+](=O)[O-])o1)C1=NS(=O)(=O)c2ccccc21	-	-	53	-	-
CC(=O)c1ccc(N2CCN(C(=O)c3ccc4c(Cl)c5c(nc4c3)CCCC5)CC2)cc1	-	-	-	-	-
O=C1/C(=C\c2ccc(-c3ccccc3Cl)o2)SC(=S)N1CC1CCCO1 (stereo not given)	-	-	-	-	45
CC(NCc1ccc(-c2ccccc2)cc1)C(O)c1ccccc1 (stereo not given)	-	-	40	-	-
Cc1ccc(-n2c(C)cc(-c3csc(N)n3)c2C)cc1	-	-	-	-	-
O=C(Nc1cccc(C(F)(F)F)c1)N(Cc1ccc(Cl)cc1)CC(O)C(F)(F)F (stereo not given)	-	-	-	-	-
O=C1/C(=C/c2cccnc2)SC(=S)N1CC1CCCO1 (stereo not given)	-	-	-	-	-
O=C(NCCc1cccc(Cl)c1)c1cc([N+](=O)[O-])ccc1Cl	-	-	-	-	-
SMILES	Bim-Bfl-1	Bim-Bcl-W	Bim-Bcl-XL	Bim-Bcl-B	Bcl-2 Bim block
Cc1ccc(NC(=O)C2CC(Cl)=CCC2C(=O)O)c([N+](=O)[O-])c1 (stereo not given)	-	-	-	-	-
COc1ccc(OC)c(NC(=O)NCc2ccc(F)cc2)c1	-	-	-	-	-
Cc1ccc2cc(C)c(Sc3nnnn3-c3ccccc3)nc2c1	40	-	42	-	-
Cc1ccc(-c2cc(-c3ccc4c(c3)OCO4)c(C#N)c(N)n2)o1	-	-	-	-	-
CCc1ccc2c(c1)cc(CN(C(=S)Nc1ccc(Cl)cc1)C1CC1)c1nnnn12	-	-	-	-	-
C#CCn1c(=O)cc(C)c2ccccc21	-	-	-	-	-
O=C(O)CC/C(=C\c1cc([N+](=O)[O-])ccc1Cl)c1nc2ccccc2s1	-	-	40	-	-
Cc1ccc(/C=N/NC(=O)CSc2nnc(-c3ccccc3)n2-c2ccc(Cl)cc2)o1	-	-	-	-	-
CCCS(=O)(=O)n1nc(-c2ccc(Br)cc2)cc1N	-	-	-	-	-
O=C(Nc1nccs1)C1Cc2ccccc2CN1S(=O)(=O)c1ccc(F)cc1 (stereo not given)	-	-	-	-	-
O=c1[nH]c(=O)c2nnc(N/N=C\c3ccc(O)cc3)nc2[nH]1	-	-	44	-	-
COC(=O)c1nn(-c2ccccc2)c(Sc2ccccc2)c1/C=N/O	-	-	-	-	-
CN(C)c1ncc(C2=C(Cl)C(=O)C(N3CCCC3)=C(Cl)C2=O)s1	92	83	48	46	70
COC(=O)c1ccc(Nc2cc(C)nc3nc(C)nn23)cc1	-	-	-	-	-
Cc1ccc(S(=O)(=O)/N=C2/C=C(Sc3ncn[nH]3)C(=O)c3ccccc32)cc1	62	-	-	-	-
CCOC(=O)c1cccnc1SC(CC)C(=O)NCc1ccco1 (stereo not given)	-	-	-	-	-
